According to PubChem BioAssay:
Values without a mark were called inactive. For some assays here: Results with a measured potency or affinity are listed apart. Activity calls are given as the source filed them. Unless noted, how the calls were made is not given here.

Experiments:
[1] = antimalarial activity against Dd2 strain (AID 2302;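 active means growth inhibition above 50% at the single 2 µM test dose, taken to imply half-maximal potency below 2 µM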;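 further: 0% = DMSO untreated growth and 100% = chloroquine plus artemisinin killed control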); details: P. falciparum Dd2 in RBCs, LDH growth readout, 72 h; at 2 µM; active compounds read high
[2] = human hepatoma cell viability loss – ATP luminescence, cytotoxicity control for P. falciparum antimalarial project, primary screen (AID 2303;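 active means inhibition above 50%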;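 further: 0% = DMSO wells and 100% = digitonin-killed cells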); details: HepG2 viability, 24-48 h, at 10 µM, active compounds read high
[3] = molecular target: L-lactate dehydrogenase (Plasmodium falciparum (isolate CDC / Honduras)) (UniProt Q27743); test: PfLDH activity inhibition – cell lysate, 3D7 strain, counter-screen for P. falciparum growth inhibition project (AID 2304);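 further: 0% = vehicle and 100% = reference inhibitor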; details: P. falciparum 3D7 crude extract, LDH APAD/NBT absorbance; at 2 µM; active compounds read high
Chain of L-lactate dehydrogenase (Plasmodium falciparum (isolate CDC / Honduras)) (Q27743 whole entry, looked up): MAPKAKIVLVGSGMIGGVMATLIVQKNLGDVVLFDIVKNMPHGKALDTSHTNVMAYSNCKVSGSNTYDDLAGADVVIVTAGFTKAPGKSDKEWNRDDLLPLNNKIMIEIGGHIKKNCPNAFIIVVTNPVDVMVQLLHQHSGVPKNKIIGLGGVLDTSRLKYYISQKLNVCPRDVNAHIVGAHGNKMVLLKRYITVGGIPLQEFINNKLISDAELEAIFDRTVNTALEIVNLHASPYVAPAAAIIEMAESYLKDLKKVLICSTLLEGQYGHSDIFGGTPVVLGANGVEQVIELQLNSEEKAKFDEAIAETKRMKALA

[4] = inhibition of 3D7 malaria parasite growth – strain 3D7 (AID 2306);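 further: 0% = DMSO wells and 100% = chloroquine plus artemisinin control wells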; details: P. falciparum 3D7 erythrocytic growth, LDH absorbance, 72 h; at 2 µM; active compounds read high
[5] = molecular target: Calcium-dependent protein kinase 1 (Plasmodium falciparum (isolate 3D7)) (UniProt P62344); test: PfCDPK1 kinase inhibitors, biochemical, TCAMS library (AID 1159585; cut-off not given, nearly all actives have IC50 up to about 0.98 µM;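 further: inhibitors leave more ATP so luminescence rises with inhibition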); details: recombinant PfCDPK1, Kinase-Glo ATP depletion luminescence
Chain of Calcium-dependent protein kinase 1 (Plasmodium falciparum (isolate 3D7)) (P62344 whole entry, looked up): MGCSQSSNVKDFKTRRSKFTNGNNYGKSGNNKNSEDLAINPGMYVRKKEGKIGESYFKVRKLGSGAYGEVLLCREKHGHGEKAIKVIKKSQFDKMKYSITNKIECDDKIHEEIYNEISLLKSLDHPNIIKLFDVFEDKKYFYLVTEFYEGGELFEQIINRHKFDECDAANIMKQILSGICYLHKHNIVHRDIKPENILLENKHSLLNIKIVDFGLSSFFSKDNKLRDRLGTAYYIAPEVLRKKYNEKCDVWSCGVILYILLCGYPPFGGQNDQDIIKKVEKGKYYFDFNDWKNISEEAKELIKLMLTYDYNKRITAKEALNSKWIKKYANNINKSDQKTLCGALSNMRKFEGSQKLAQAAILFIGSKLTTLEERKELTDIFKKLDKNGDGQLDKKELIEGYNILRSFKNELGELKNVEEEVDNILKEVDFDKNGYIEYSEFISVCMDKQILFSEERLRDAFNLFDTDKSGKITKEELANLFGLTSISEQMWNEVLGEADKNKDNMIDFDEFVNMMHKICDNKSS

[6] = molecular target: Plasmodium falciparum protein kinase 6 (PK6, PF3D7_1337100) (UniProt Q8IDW1); test: PfPK6 kinase inhibitors, biochemical, TCAMS library (AID 1159586); details: recombinant PfPK6, Kinase-Glo ATP depletion luminescence
Chain of Plasmodium falciparum protein kinase 6 (PK6, PF3D7_1337100) (Q8IDW1 1-305): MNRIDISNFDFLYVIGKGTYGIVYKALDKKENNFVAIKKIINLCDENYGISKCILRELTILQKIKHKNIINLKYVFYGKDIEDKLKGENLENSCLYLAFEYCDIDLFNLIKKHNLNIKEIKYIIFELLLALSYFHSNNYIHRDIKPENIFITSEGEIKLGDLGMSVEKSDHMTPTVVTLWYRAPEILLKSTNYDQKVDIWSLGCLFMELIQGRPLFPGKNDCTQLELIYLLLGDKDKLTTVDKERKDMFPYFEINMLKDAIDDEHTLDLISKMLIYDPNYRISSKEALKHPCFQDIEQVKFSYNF

[7] = molecular target: Protein kinase 7 (PK7), Plasmodium falciparum 3D7 (PF3D7_0213400) (UniProt Q7YTF7); test: inhibition of Plasmodium PK7 catalytic activity – biochemical, TCAMS antimalarial set, Kinase-Glo luminescence (AID 1159587); details: recombinant PfPK7, Kinase-Glo ATP depletion luminescence
Chain of Protein kinase 7 (PK7), Plasmodium falciparum 3D7 (PF3D7_0213400) (Q7YTF7 1-343): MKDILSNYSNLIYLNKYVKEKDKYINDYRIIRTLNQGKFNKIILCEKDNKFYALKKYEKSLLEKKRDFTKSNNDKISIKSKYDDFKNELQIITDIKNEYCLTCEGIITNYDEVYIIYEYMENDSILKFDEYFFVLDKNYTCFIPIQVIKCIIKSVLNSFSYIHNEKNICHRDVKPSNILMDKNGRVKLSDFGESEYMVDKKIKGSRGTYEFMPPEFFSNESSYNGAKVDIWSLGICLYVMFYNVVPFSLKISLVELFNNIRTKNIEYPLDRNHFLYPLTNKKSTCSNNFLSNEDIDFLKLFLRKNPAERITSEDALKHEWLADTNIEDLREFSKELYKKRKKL

[8] = molecular target: Calcium-dependent protein kinase 4 (Plasmodium falciparum (isolate 3D7)) (UniProt Q8IBS5); test: PfCDPK4 kinase inhibitors, biochemical, TCAMS library (AID 1159588; cut-off not given, nearly all actives have IC50 up to about 0.91 µM); details: recombinant PfCDPK4, Kinase-Glo ATP depletion luminescence
Chain of Calcium-dependent protein kinase 4 (Plasmodium falciparum (isolate 3D7)) (Q8IBS5 whole entry, looked up): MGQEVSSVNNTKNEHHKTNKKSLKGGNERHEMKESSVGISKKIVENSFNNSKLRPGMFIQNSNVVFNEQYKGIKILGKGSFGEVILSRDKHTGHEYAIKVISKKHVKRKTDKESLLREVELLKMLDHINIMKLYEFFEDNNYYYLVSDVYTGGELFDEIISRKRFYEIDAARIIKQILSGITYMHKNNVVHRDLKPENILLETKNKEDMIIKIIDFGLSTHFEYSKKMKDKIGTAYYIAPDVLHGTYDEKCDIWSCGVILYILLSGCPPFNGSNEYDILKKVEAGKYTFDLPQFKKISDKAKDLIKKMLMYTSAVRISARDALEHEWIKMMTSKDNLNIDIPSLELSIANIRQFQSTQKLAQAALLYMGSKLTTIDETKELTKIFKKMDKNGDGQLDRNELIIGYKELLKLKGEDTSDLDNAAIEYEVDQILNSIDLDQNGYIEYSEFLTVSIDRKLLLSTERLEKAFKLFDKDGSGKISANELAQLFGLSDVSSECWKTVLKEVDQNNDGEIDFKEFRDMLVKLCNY

Row | Structure (SMILES) | growth inhibition [1] | inhibition [2] | inhibition [3] | growth inhibition [4] | outcome [5] | outcome [6] | outcome [7] | outcome [8]
1 | CC(C)(C)c1cc(C(=O)N2CCN(c3ncnc4ccsc34)CC2)n(Cc2ccccc2)n1 | 83% (active) | 2% | -8% | 95% (active) | inactive | inactive | inactive | inactive
2 | O=C(Nc1ccc2nc3n(c(=O)c2c1)CCCCC3)C(=O)N1CCN(c2ccc(F)cc2)CC1 | 86% (active) | 10% | -1% | 93% (active) | inactive | inactive | inactive | inactive
3 | O=C(NCCCCN1CCC(c2ccc3c(c2OCc2ccncc2)CCCC3)CC1)c1ccc(NC(=O)c2ccc(Cl)cc2)cc1 | 99% (active) | 62% (active) | -4% | 100% (active) | inactive | inactive | inactive | inactive
4 | Nc1ccc2[nH]cc(C3CCN(CC4CCC(NC(=O)/C=C/c5ccccc5Cl)CC4)CC3)c2n1 (stereo not given) | 45% | 7% | -3% | 100% (active) | inactive | inactive | inactive | inactive
5 | Cc1cccc2[nH]c(-c3ccc(-c4ccc(CN5CCN(CCC#N)CC5)cc4)cc3)nc12 | 27% | 48% | 0% | 91% (active) | inactive | inactive | inactive | inactive
6 | CC(=O)Nc1cccc(CNc2cc(C)nc(Nc3ccc(C)cc3)n2)c1 | 23% | 18% | 0% | 82% (active) | inactive | inactive | inactive | inactive
7 | COc1cc(Nc2nccc(N3CCC(NC(=O)C(C)c4ccc(Cl)cc4)C3)n2)cc(OC)c1OC (stereo not given) | 90% (active) | 2% | -7% | 97% (active) | inactive | inactive | inactive | inactive
8 | CCN(CC)CCN(Cc1ccc(-c2ccc(C(F)(F)F)cc2)cc1)C(=O)Cn1c(CCc2cccc(F)c2F)cc(=O)c(C)c1C | 87% (active) | 35% | -4% | 97% (active) | inactive | inactive | inactive | inactive
9 | NC(N)=NC(=O)Nc1cc(Cl)c(Br)c(Cl)c1 | 101% (active) | 6% | 4% | 101% (active) | inactive | inactive | inactive | inactive
10 | CC(C)CCNC(=O)[C@@H]1[C@H]2C(=O)N(C3CCCCC3)C(=O)[C@H]2[C@H]2C=C[C@@H]3C(c4ccc(C(C)(C)C)cc4)=NO[C@@H]3N21 | 48% | -4% | -2% | 96% (active) | inactive | inactive | inactive | inactive
11 | O=S(=O)(c1c(Cl)cccc1Cl)N1CCCCC(c2ccc(C(F)(F)F)cc2)=N1 | 98% (active) | 11% | -2% | 99% (active) | inactive | inactive | inactive | inactive
12 | FC(F)(F)c1ccc2nc(-c3ccc(-c4ccc(CNCCN5CCNCC5)cc4)s3)[nH]c2c1 | 79% (active) | 17% | -2% | 94% (active) | inactive | inactive | inactive | inactive
13 | COc1cccc(CNC(=O)c2ccnc(-c3ccc(CNCCOc4ccccc4)cc3)c2)c1 | 10% | 23% | -4% | 83% (active) | inactive | inactive | inactive | inactive
14 | O=C1OC(c2ccccc2)(c2ccccc2)CN1CC1CCN(Cc2ccc(O)c(Cl)c2)CC1 | 90% (active) | 26% | -1% | 98% (active) | inactive | inactive | inactive | inactive
15 | CC1CCC2(CC1)N=C(N)N=C(N)N2OCc1ccc(Br)c2ccccc12 (stereo not given) | 40% | 46% | -4% | 96% (active) | inactive | inactive | inactive | inactive
16 | N#Cc1ccc2[nH]cc(-c3cn4cc(SC5CCCC5)ccc4n3)c2c1 | 21% | 1% | 3% | 92% (active) | inactive | inactive | inactive | inactive
17 | CCOc1c(OC)ccc2c1CCN(CCN1CCC(CNC(=O)c3ccc(-c4ccc(C(F)(F)F)cc4)cc3)CC1)C2 | 21% | 54% (active) | 2% | 102% (active) | inactive | inactive | inactive | inactive
18 | COc1ccc(C2CC(=O)C3=C(C2)NC(C)=C(C(=O)OC2CCCC2)C3c2cccc(O)c2)cc1 (stereo not given) | 83% (active) | -6% | -2% | 88% (active) | inactive | inactive | inactive | inactive
19 | COc1ccc(NC(=O)c2ccc(Br)c(C)c2)cc1N1CCN(Cc2ccccc2)CC1 | 3% | -2% | 0% | 95% (active) | inactive | inactive | inactive | inactive
20 | CCOc1ccc(CCC(=O)O)cc1OCC | -3% | 60% (active) | 6% | 94% (active) | inactive | inactive | inactive | inactive

Row | Structure (SMILES) | growth inhibition [1] | inhibition [2] | inhibition [3] | growth inhibition [4] | outcome [5] | outcome [6] | outcome [7] | outcome [8]
21 | CC(=O)c1ccc(-c2cccc3c(CC(=O)Nc4ccc5nccc(N6CCN(C)CC6)c5c4)cccc23)cc1 | 96% (active) | 3% | -11% | 101% (active) | inactive | inactive | inactive | inactive
22 | O=C(Nc1cccc(-c2cccc(-c3nc4ccc(C(F)(F)F)cc4[nH]3)c2)c1)c1csnn1 | 37% | 45% | 3% | 99% (active) | inactive | inactive | inactive | inactive
23 | Cc1nc(N)nc(N)c1CCCOc1cccc(Cl)c1 | -1% | 16% | -4% | 96% (active) | inactive | inactive | inactive | inactive
24 | Cc1noc(-c2ccc3c(c2)CCN(CCC2CCC(NC(=O)/C=C/c4ccc(F)cc4)CC2)CC3)n1 (stereo not given) | 39% | 44% | 3% | 91% (active) | inactive | inactive | inactive | inactive
25 | Nc1ncc(-c2ccc(NC(=O)Nc3cc(C(F)(F)F)ccc3F)cc2)c(N)n1 | 21% | 96% (active) | -5% | 99% (active) | inactive | inactive | inactive | inactive
26 | O=C(Nc1ccc(Cl)c(Cl)c1)N(Cc1ccccc1Br)C1CCNCC1 | 8% | 13% | 7% | 96% (active) | inactive | inactive | inactive | inactive
27 | COc1ccc(NC(=O)Nc2ccc(C)c(-c3ccc(C(=O)NCCN4CCCC4)cc3)c2)cc1 | 1% | 18% | 3% | 95% (active) | inactive | inactive | inactive | inactive
28 | N#Cc1ccc(N(CCOc2ccc(Cl)c(Cl)c2)Cc2ccccc2C(F)(F)F)cc1C(F)(F)F | 57% (active) | 13% | -2% | 90% (active) | inactive | inactive | inactive | inactive
29 | COc1ccc(C(=O)CC(=O)c2ccc(OC)cc2OC)c(OC)c1 | -2% | 1% | 2% | 98% (active) | inactive | inactive | inactive | inactive
30 | FC(F)(F)CNc1nc(Nc2ccc3ncccc3c2)nc2[nH]ccc12 | 83% (active) | 37% | 0% | 87% (active) | inactive | inactive | inactive | inactive
31 | CC(C)(C)c1cc(C(=O)N2CCN(c3ccc(C(F)(F)F)cn3)CC2)n(Cc2ccc(F)cc2)n1 | 26% | 4% | -1% | 88% (active) | inactive | inactive | inactive | inactive
32 | Cc1cc(Cl)ccc1NC(=O)NCCCCCN1CCC(c2c[nH]c3ccccc23)CC1 | 8% | 59% (active) | 0% | 91% (active) | inactive | inactive | inactive | inactive
33 | O=C(Nc1ccc(Cl)cc1)Nc1cccc(-c2ccc(-c3nc4ccccc4[nH]3)cc2)c1 | 6% | 19% | -3% | 87% (active) | inactive | inactive | inactive | inactive
34 | Cc1cc(O)c(CN(C)Cc2ccc3c(c2)OCCO3)cc1C(C)C | 47% | 10% | -3% | 98% (active) | inactive | inactive | inactive | inactive
35 | Oc1ccc2c(c1CNC1CCCCC1)CCCC2 | 94% (active) | 0% | -3% | 98% (active) | inactive | inactive | inactive | inactive
36 | CCN(CC)C(=NCCCCCCN=C(/N=C(/N)Nc1ccc(C)cc1)N(CC)CC)/N=C(/N)Nc1ccc(C)cc1 | 98% (active) | 10% | -3% | 97% (active) | inactive | inactive | inactive | inactive
37 | CCc1cn2c3c(cc(C(=O)N[C@@H](Cc4ccccc4)[C@H](O)CNCc4cccc(C)c4)cc13)N(C)S(=O)(=O)CC2 | 98% (active) | 5% | 5% | 96% (active) | inactive | inactive | inactive | inactive
38 | C[C@@H](COc1ccc(-c2ccccc2)cc1)CON1C(N)=NC(N)=NC1(C)C | 96% (active) | 62% (active) | 3% | 96% (active) | inactive | inactive | inactive | inactive
39 | CCOC(=O)C(C#N)NC(=O)C=Cc1ccccc1 (stereo not given) | 9% | -7% | 6% | 96% (active) | inactive | inactive | inactive | inactive
40 | OCC1CCN(Cc2ccc(-c3ccc(-c4nc5ccc(F)cc5[nH]4)cc3)cc2)CC1 | 95% (active) | 17% | -1% | 100% (active) | inactive | inactive | inactive | inactive
